From article PMC7862700, “An all-to-all approach to the identification of sequence-specific readers for epigenetic DNA modifications on cytosine”

molecular target: CRX (Homo sapiens, UniProt O43186 1-299); assay: DAPPL (digital affinity profiling via proximity ligation, sequencing); 10 mM Tris-HCl pH 7.5, 50 mM NaCl, 1 mM DTT, 4% glycerol, room temperature, 30 min; GST-TFs on glutathione beads, 16-mer random dsDNA library, 0.1% formaldehyde crosslink after washing; high values mean tight binding; details: protein: recombinant; tags: N-terminal GST; dsDNA, one strand shown
Sequence (O43186 whole entry, the tested form may be a part): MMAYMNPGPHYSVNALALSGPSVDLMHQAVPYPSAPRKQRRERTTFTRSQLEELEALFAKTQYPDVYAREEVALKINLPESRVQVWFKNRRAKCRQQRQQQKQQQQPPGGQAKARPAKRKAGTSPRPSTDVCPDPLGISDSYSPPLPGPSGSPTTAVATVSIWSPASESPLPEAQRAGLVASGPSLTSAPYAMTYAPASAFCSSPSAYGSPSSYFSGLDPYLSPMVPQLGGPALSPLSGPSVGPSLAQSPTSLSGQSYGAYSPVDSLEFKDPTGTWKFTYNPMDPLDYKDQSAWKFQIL
Procedure, shortened: (§1)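 Pools were built from human transcription factors expressed in yeast as GST fusions, captured on glutathione beads and DNA-barcoded, along with a tag-only sample. Incubation with 200 nmole of a 16-mer random double-stranded DNA library lasted 30 min at room temperature in Tris/NaCl/DTT/glycerol buffer, and was followed by washing, 0.1% formaldehyde crosslinking, proximity ligation, PCR amplification and Illumina NextSeq500 sequencing. Binding signal is the quotient of each hexamer's read frequency for a factor and its frequency for the tag-only sample.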

| Sequence | binding signal |
| --- | --- |
| TAGAGG | 1.02 fold enrichment (6-mer frequency, TF over GST control) |
| TAGCCG | 1.05 fold enrichment (6-mer frequency, TF over GST control) |
| GATTGG | 1.01 fold enrichment (6-mer frequency, TF over GST control) |
| TAAGGA | 1.22 fold enrichment (6-mer frequency, TF over GST control) |
| GGGATA | 1.04 fold enrichment (6-mer frequency, TF over GST control) |
| CCAAAG | 1.05 fold enrichment (6-mer frequency, TF over GST control) |
| AAGCCG | 1.42 fold enrichment (6-mer frequency, TF over GST control) |
| GCATAA | 1.15 fold enrichment (6-mer frequency, TF over GST control) |
| GCGTAA | 1.03 fold enrichment (6-mer frequency, TF over GST control) |
| AGTCTT | 1.02 fold enrichment (6-mer frequency, TF over GST control) |
| GTTTAG | 1 fold enrichment (6-mer frequency, TF over GST control) |
| GCGGAT | 1.2 fold enrichment (6-mer frequency, TF over GST control) |
| GGGGAT | 1.21 fold enrichment (6-mer frequency, TF over GST control) |
| GGATGA | 1.11 fold enrichment (6-mer frequency, TF over GST control) |
| GGATTG | 1.12 fold enrichment (6-mer frequency, TF over GST control) |
| TATCGG | 1.1 fold enrichment (6-mer frequency, TF over GST control) |

molecular target: T1, ERF (Homo sapiens, UniProt P50548 1-548); assay: as above; details: protein: recombinant; tags: N-terminal GST; dsDNA, one strand shown
T1 sequence: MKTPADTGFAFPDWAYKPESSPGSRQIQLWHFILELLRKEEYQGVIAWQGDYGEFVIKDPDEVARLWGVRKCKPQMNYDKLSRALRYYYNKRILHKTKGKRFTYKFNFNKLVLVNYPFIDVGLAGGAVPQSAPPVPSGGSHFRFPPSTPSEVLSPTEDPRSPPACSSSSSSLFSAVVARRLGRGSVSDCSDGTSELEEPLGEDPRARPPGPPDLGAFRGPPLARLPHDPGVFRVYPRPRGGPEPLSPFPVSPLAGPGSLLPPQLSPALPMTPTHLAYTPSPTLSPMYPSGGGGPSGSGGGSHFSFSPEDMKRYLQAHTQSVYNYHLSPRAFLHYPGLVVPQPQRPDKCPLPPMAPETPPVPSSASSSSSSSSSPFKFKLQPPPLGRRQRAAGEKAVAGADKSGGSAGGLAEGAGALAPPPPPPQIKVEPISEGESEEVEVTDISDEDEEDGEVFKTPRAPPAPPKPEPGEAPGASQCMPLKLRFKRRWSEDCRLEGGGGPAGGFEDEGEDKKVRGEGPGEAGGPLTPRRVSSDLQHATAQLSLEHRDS
Procedure, shortened: as §1

| Sequence | binding signal |
| --- | --- |
| GAAAGG | 1 fold enrichment (6-mer frequency, TF over GST control) |
| TGTCGC | 1.04 fold enrichment (6-mer frequency, TF over GST control) |
| TACGGG | 1.08 fold enrichment (6-mer frequency, TF over GST control) |
| AGTCTT | 1.01 fold enrichment (6-mer frequency, TF over GST control) |

molecular target: T2, SPDEF (Homo sapiens, UniProt O95238 1-335); assay: as above; details: protein: recombinant; tags: N-terminal GST; dsDNA, one strand shown
T2 sequence: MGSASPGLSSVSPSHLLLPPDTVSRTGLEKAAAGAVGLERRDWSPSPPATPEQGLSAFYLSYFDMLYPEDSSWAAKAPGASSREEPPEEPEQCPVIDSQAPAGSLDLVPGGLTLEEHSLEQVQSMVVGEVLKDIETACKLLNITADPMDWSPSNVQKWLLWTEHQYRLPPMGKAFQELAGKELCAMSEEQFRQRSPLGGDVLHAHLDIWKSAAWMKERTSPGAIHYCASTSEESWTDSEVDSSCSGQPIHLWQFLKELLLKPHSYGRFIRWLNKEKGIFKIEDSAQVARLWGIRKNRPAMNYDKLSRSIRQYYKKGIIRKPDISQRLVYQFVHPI
Procedure, shortened: as §1

| Sequence | binding signal |
| --- | --- |
| GGTTGT | 1.03 fold enrichment (6-mer frequency, TF over GST control) |
| AGGATA | 1.31 fold enrichment (6-mer frequency, TF over GST control) |
| ACCGGT | 1.02 fold enrichment (6-mer frequency, TF over GST control) |
| GCGGAT | 1.25 fold enrichment (6-mer frequency, TF over GST control) |
| GGATGA | 1.11 fold enrichment (6-mer frequency, TF over GST control) |
| CGCGGA | 1.03 fold enrichment (6-mer frequency, TF over GST control) |

molecular target: T3, ETV7 (Homo sapiens, UniProt Q9Y603 1-341); assay: as above; details: protein: recombinant; tags: N-terminal GST; dsDNA, one strand shown
T3 sequence: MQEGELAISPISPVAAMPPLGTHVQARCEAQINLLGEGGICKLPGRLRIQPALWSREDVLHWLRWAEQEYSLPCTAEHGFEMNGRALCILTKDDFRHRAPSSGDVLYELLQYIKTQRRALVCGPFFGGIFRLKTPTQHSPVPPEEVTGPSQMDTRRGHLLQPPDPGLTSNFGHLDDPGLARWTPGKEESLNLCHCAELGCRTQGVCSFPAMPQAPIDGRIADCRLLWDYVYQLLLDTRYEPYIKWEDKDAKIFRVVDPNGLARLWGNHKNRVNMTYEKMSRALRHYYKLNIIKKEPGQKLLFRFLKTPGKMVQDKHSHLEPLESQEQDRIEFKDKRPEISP
Procedure, shortened: as §1

| Sequence | binding signal |
| --- | --- |
| GAAAGG | 1.02 fold enrichment (6-mer frequency, TF over GST control) |
| AAGCCG | 1.05 fold enrichment (6-mer frequency, TF over GST control) |
| GGATGA | 1.06 fold enrichment (6-mer frequency, TF over GST control) |

molecular target: T4, ELF5 (Homo sapiens, UniProt Q9UKW6-2 1-255); assay: as above; details: protein: recombinant; tags: N-terminal GST; dsDNA, one strand shown
T4 sequence: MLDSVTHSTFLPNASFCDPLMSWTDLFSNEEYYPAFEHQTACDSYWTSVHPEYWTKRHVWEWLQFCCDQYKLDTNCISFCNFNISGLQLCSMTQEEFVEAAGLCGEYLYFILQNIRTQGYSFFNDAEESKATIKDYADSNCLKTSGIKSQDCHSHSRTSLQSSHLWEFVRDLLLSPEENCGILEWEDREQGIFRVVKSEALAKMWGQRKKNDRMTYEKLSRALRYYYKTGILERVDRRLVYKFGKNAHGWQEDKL
Procedure, shortened: as §1

| Sequence | binding signal |
| --- | --- |
| ACAAGG | 1.14 fold enrichment (6-mer frequency, TF over GST control) |
| AGGATA | 1.17 fold enrichment (6-mer frequency, TF over GST control) |
| TAAGGA | 1.32 fold enrichment (6-mer frequency, TF over GST control) |
| TGTCGC | 1.04 fold enrichment (6-mer frequency, TF over GST control) |
| AGTCTT | 1.08 fold enrichment (6-mer frequency, TF over GST control) |
| GGATGA | 1.11 fold enrichment (6-mer frequency, TF over GST control) |
| CGCGGA | 1.03 fold enrichment (6-mer frequency, TF over GST control) |

molecular target: T5, ETV3 (Homo sapiens, UniProt P41162-2 1-143); assay: as above; details: protein: recombinant; tags: N-terminal GST; dsDNA, one strand shown
T5 sequence: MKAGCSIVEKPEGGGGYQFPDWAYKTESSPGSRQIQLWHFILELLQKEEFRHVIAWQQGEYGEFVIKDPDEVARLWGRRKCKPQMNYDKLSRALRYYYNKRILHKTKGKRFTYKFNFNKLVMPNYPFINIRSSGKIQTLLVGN
Procedure, shortened: as §1

| Sequence | binding signal |
| --- | --- |
| CAACAG | 1.02 fold enrichment (6-mer frequency, TF over GST control) |
| AGGATA | 1.06 fold enrichment (6-mer frequency, TF over GST control) |
| GGATGA | 1.03 fold enrichment (6-mer frequency, TF over GST control) |
| CGCGGA | 1.01 fold enrichment (6-mer frequency, TF over GST control) |
